Measurements as given in PubChem BioAssay (NCI).
Compounds without any hit were thinned out: in the full panel of roughly 83,000, 20% have a hit.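 96-well plates, one dose, 48 hours. Percent growth reported; active if below 10.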 Activity calls are given as the source filed them.

Each compound was assayed on MDA-MB-435 melanoma (assay: NCI-60 one-dose screen, 48 h (100 = growth as untreated, 0 = no growth, -100 = all killed)). Conditions: 10 µM unless noted.

| SMILES | growth |
| --- | --- |
| N#Cc1cccc(/C=C(/C(=O)c2ccccc2)c2ccccc2)c1 | 8.38% (active) |
| CCN1C(=O)c2ccc3c4c(ccc(c24)C1=O)C(=O)N(CCCNCc1ccccc1OC)C3=O | -80.3% (active) |
| O=C(/C=C/c1ccc(Cl)cc1)c1ccccc1 | 97% (inactive) |
| O=C(/C(=C/c1cccc([N+](=O)[O-])c1)c1ccccc1)c1ccccc1 | 7.47% (active) |
| Nc1nc2ncc(CCNc3ccc(C(=O)NC(CCC(=O)O)C(=O)O)cc3)nc2c(=O)[nH]1 (centres undefined) | 112% (inactive) |
| Cc1c(C(N)=O)sc2ncn(Cc3ccccc3)c(=O)c12 | 53.7% (inactive) |
| c1ccc(-c2nn[nH]n2)c(-c2ccc(CN3CCN(c4nsc5ccccc45)CC3)cc2)c1 | 92.2% (inactive) |
| NC(=O)NN=C(C1CC1)C1CC1 | 105% (inactive) |
| COc1cc2c(-c3nc4cc(Cl)c(F)cc4s3)cc(=O)oc2c(C)c1OC | -57.8% (active) |
| N#Cc1ccc(NC(=O)Nc2ccc(Oc3ccc(NC(=O)Nc4ccc(C#N)cc4)cc3)cc2)cc1 | 35.6% (inactive) |
| CC1(C)OC(=O)C(=Cc2ccccc2Br)C(=O)O1 | 98% (inactive) |
| O=C(/C=C/c1cc2ccccc2[nH]c1=O)c1ccc(Cl)cc1 | 8.38% (active) |
| Cc1cc(N2CCOCC2)nc(N2CCOCC2)n1 | 96.4% (inactive) |
| CC/C=C\C=C/C(=O)N/C=C/CC1Cc2cccc(O)c2C(=O)O1 (centres undefined) | -52.1% (active) |
| COc1ccc(-c2csc(NC(=O)c3cc(O)c(O)c(O)c3)n2)cc1 | 64.4% (inactive) |
| NNC(=O)C1CC2c3ccccc3C1c1ccccc12 (centres undefined) | 106% (inactive) |
| COc1ccc(OC)c(NC(=O)c2cc3oc4ccccc4c3cc2O)c1 | 105% (inactive) |
| CCCc1cc(=O)n2c(C(=O)Nc3ccccc3OC)c(C(=O)Nc3ccc(F)cc3)sc2n1 | 65.8% [30 µM] (inactive) |
| N#Cc1c2ccccc2c2n1-c1ccccc1OC(c1ccccc1)C2=O (centres undefined) | 24.1% (inactive) |

| SMILES | growth |
| --- | --- |
| CCOC(=O)/C(=C/c1ccccc1)C(=O)c1ccccc1 | 50.8% (inactive) |
| O=C(Nc1nc(-c2ccccc2)cs1)c1cc(O)c(O)c(O)c1 | 61% (inactive) |
| COc1cc(/C=C2\CCC/C(=C\c3ccc(OCC4CO4)c(OC)c3)C2=O)ccc1OCC1CO1 (centres undefined) | -32.3% (active) |
| C/C(=N\N1CC(=O)NC1=O)c1ccc([N+](=O)[O-])o1 | 88.5% (inactive) |
| Cc1ccc(C(C)C)cc1NC(=O)Nc1ccc([N+](=O)[O-])cc1 | 11% (inactive) |
| O=C1Cc2cc(CCn3cncn3)c(Cl)cc2N1 | 34.4% (inactive) |
| COc1cc(OC)c2cc(C(=O)O)c(=O)oc2c1 | 76.8% (inactive) |
| Cn1c(=O)c2nc(SCc3ccccc3)n(C)c2n(C)c1=O | 113% (inactive) |
| O=C1OCCCCCCCCCC#Cc2ccccc21 | 104% (inactive) |
| COc1cc(/C=C/C(=O)c2c(-c3ccc(Cl)cc3)nc3sc(C)nn23)cc(OC)c1OC | 73.9% (inactive) |
| COc1cc2c(C#N)n3c(c2cc1OC)C(=O)C(c1ccccc1)Oc1ccccc1-3 (centres undefined) | 55.5% (inactive) |
| O=C(Cc1ccccn1)C(F)(F)C(F)(F)C(F)(F)F | 113% (inactive) |
| COc1cc(/C=C/C(=O)Nc2ccc3c(c2)/C(=C\c2cccn2C)C(=O)N3)cc(OC)c1OC | 59.9% (inactive) |
| COc1cc(/C=C/C(=O)c2c(-c3ccc(F)cc3)nc3sc(C)nn23)cc(OC)c1OC | 11.9% (inactive) |
| CN(C)c1ccc(/C=C\c2ccnc3ccccc23)cc1 | 33.6% (inactive) |
| CC[C@]1(O)CC2CN(CCc3c([nH]c4ccccc34)[C@@](C(=O)OC)(c3cc4c(cc3OC)N(C)[C@H]3[C@@](O)(C(=O)OC)[C@H](OC(C)=O)[C@]5(CC)C=CCN6CC[C@]43[C@@H]65)C2)C1 (some centres undefined) | -17.8% (active) |
| CCOC(=O)c1c(C)nc(C)c(C(=O)OCC)c1-c1cccnc1 | 111% (inactive) |
| COc1ccc(/C=C(\C#N)c2ccccc2)cc1 | 12% (inactive) |

The compounds below were run on SW-620 colon in the same assay as above. Conditions: 10 µM unless noted.

| SMILES | growth |
| --- | --- |
| N#Cc1cccc(/C=C(/C(=O)c2ccccc2)c2ccccc2)c1 | 7.39% (active) |
| CCN1C(=O)c2ccc3c4c(ccc(c24)C1=O)C(=O)N(CCCNCc1ccccc1OC)C3=O | -57.4% (active) |
| O=C(/C=C/c1ccc(Cl)cc1)c1ccccc1 | 89.3% (inactive) |
| O=C(/C(=C/c1cccc([N+](=O)[O-])c1)c1ccccc1)c1ccccc1 | 10.9% (inactive) |
| Nc1nc2ncc(CCNc3ccc(C(=O)NC(CCC(=O)O)C(=O)O)cc3)nc2c(=O)[nH]1 (centres undefined) | 103% (inactive) |
| Cc1c(C(N)=O)sc2ncn(Cc3ccccc3)c(=O)c12 | 103% (inactive) |
| c1ccc(-c2nn[nH]n2)c(-c2ccc(CN3CCN(c4nsc5ccccc45)CC3)cc2)c1 | 88.7% (inactive) |
| NC(=O)NN=C(C1CC1)C1CC1 | 98.6% (inactive) |
| COc1cc2c(-c3nc4cc(Cl)c(F)cc4s3)cc(=O)oc2c(C)c1OC | -58.3% (active) |
| N#Cc1ccc(NC(=O)Nc2ccc(Oc3ccc(NC(=O)Nc4ccc(C#N)cc4)cc3)cc2)cc1 | 15.8% (inactive) |
| CC1(C)OC(=O)C(=Cc2ccccc2Br)C(=O)O1 | 96.2% (inactive) |
| O=C(/C=C/c1cc2ccccc2[nH]c1=O)c1ccc(Cl)cc1 | -19.9% (active) |
| Cc1cc(N2CCOCC2)nc(N2CCOCC2)n1 | 102% (inactive) |
| CC/C=C\C=C/C(=O)N/C=C/CC1Cc2cccc(O)c2C(=O)O1 (centres undefined) | 26.9% (inactive) |
| COc1ccc(-c2csc(NC(=O)c3cc(O)c(O)c(O)c3)n2)cc1 | 56.8% (inactive) |
| NNC(=O)C1CC2c3ccccc3C1c1ccccc12 (centres undefined) | 108% (inactive) |
| COc1ccc(OC)c(NC(=O)c2cc3oc4ccccc4c3cc2O)c1 | 104% (inactive) |
| CCCc1cc(=O)n2c(C(=O)Nc3ccccc3OC)c(C(=O)Nc3ccc(F)cc3)sc2n1 | 64.1% [30 µM] (inactive) |
| N#Cc1c2ccccc2c2n1-c1ccccc1OC(c1ccccc1)C2=O (centres undefined) | 56.9% (inactive) |

| SMILES | growth |
| --- | --- |
| CCOC(=O)/C(=C/c1ccccc1)C(=O)c1ccccc1 | 70.9% (inactive) |
| O=C(Nc1nc(-c2ccccc2)cs1)c1cc(O)c(O)c(O)c1 | 39.7% (inactive) |
| COc1cc(/C=C2\CCC/C(=C\c3ccc(OCC4CO4)c(OC)c3)C2=O)ccc1OCC1CO1 (centres undefined) | -23% (active) |
| C/C(=N\N1CC(=O)NC1=O)c1ccc([N+](=O)[O-])o1 | 97.2% (inactive) |
| Cc1ccc(C(C)C)cc1NC(=O)Nc1ccc([N+](=O)[O-])cc1 | 10.5% (inactive) |
| O=C1Cc2cc(CCn3cncn3)c(Cl)cc2N1 | 54.2% (inactive) |
| COc1cc(OC)c2cc(C(=O)O)c(=O)oc2c1 | 103% (inactive) |
| Cn1c(=O)c2nc(SCc3ccccc3)n(C)c2n(C)c1=O | 106% (inactive) |
| O=C1OCCCCCCCCCC#Cc2ccccc21 | 93.9% (inactive) |
| COc1cc(/C=C/C(=O)c2c(-c3ccc(Cl)cc3)nc3sc(C)nn23)cc(OC)c1OC | 59.6% (inactive) |
| COc1cc2c(C#N)n3c(c2cc1OC)C(=O)C(c1ccccc1)Oc1ccccc1-3 (centres undefined) | 87.6% (inactive) |
| O=C(Cc1ccccn1)C(F)(F)C(F)(F)C(F)(F)F | 109% (inactive) |
| COc1cc(/C=C/C(=O)Nc2ccc3c(c2)/C(=C\c2cccn2C)C(=O)N3)cc(OC)c1OC | 83.1% (inactive) |
| COc1cc(/C=C/C(=O)c2c(-c3ccc(F)cc3)nc3sc(C)nn23)cc(OC)c1OC | 19.2% (inactive) |
| CN(C)c1ccc(/C=C\c2ccnc3ccccc23)cc1 | 87.7% (inactive) |
| CC[C@]1(O)CC2CN(CCc3c([nH]c4ccccc34)[C@@](C(=O)OC)(c3cc4c(cc3OC)N(C)[C@H]3[C@@](O)(C(=O)OC)[C@H](OC(C)=O)[C@]5(CC)C=CCN6CC[C@]43[C@@H]65)C2)C1 (some centres undefined) | 21.6% (inactive) |
| CCOC(=O)c1c(C)nc(C)c(C(=O)OCC)c1-c1cccnc1 | 112% (inactive) |
| COc1ccc(/C=C(\C#N)c2ccccc2)cc1 | 71.4% (inactive) |
